High-throughput results as filed in PubChem BioAssay.
Most compounds without a hit are left out; they make up all but 10% or so of the library.
MCF10A rereplic: DNA re-replication induction in MCF 10a cells | MCF 10A DNA re-replication, Hoechst nuclear intensity, 48 h | Potency, µM (titrated, usually from 46.1 µM), inactives show at the top dose activity, positive = re-replication, actives largely listed as activators | hit rate 2.9% among 350,000 | AID 624296; note: % of control where 0% means no effect; nearly all actives have a fitted effect of over 50% in size
ELG1 repair inh: ELG1-dependent DNA repair inhibition | HEK293T ELG1-luciferase reporter, luminescence, 16 h; DNA damage induced by 5-fluorouridine | hit rate 2.3% among 330,000 | Potency, µM (series often up to 46.1 µM), for the others: top-dose activity change, negative = inhibition, most hits filed as inhibitors; note: % is set by controls: 0 for no effect and ±100 for the full control effect; nearly all actives have a fitted effect of over 55% in size
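Quantitative HTS, concentration-response format. 2,000 cells/well co-treated with 5-fluorouridine and compound, 16 hr in 5% CO2 at 37 °C; ONE-Glo luminescence read after 30 min.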
Gal4-VP16 FLuc: inhibits Gal4-VP16 luciferase reporter, ROR gamma counter-screen; Drosophila S2 Gal4-VP16 UAS-luciferase, luminescence, 20 h; Potency, µM (series often up to 53.6 µM), for the others: at the highest dose activity, negative = inhibition, hits mostly inhibitors; hit rate 3.5% among 310,000; AID 2546;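 note: Gal4-VP16 expression switched on by copper sulfate through the metallothionein promoter; % is set by controls: 0 for no effect and ±100 for the full control effect; nearly all actives have a fitted effect of over 50% in size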
RORg inh: inhibitors of mouse ROR gamma transcriptional activity. AID 2551. Potency, µM (doses to about 53.6 µM), inactives show top-dose activity change, negative = inhibition, hits mostly inhibitors. Drosophila S2 Gal4-RORgamma UAS-luciferase reporter, 20 h. hit rate 5.4% among 310,000. P51450; note: % is set by controls: 0 for no effect and ±100 for the full control effect; nearly all actives have a fitted effect of over 60% in size
Target sequence (P51450 whole entry, looked up, the tested form may be a part): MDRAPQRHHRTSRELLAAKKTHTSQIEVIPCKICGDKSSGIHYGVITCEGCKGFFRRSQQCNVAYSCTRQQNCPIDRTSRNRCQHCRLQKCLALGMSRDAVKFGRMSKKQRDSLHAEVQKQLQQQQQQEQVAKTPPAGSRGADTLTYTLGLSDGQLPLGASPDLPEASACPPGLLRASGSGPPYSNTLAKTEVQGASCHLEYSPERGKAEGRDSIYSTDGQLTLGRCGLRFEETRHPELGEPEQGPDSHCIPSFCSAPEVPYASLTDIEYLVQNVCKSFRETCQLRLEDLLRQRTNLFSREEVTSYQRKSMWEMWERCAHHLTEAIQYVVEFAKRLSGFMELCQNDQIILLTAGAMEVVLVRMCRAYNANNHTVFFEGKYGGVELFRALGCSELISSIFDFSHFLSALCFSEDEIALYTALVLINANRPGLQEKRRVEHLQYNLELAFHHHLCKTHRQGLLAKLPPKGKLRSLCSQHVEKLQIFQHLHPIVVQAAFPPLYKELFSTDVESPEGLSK
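Using a luciferase readout, inhibitors were identified by reduced reporter activity in Drosophila cells coexpressing a copper-inducible Gal4–ROR gamma fusion and UAS-driven Photinus luciferase, incubated 20 hr after 700 uM copper sulfate.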
SW480 rereplic: DNA re-replication induction in SW480 cells | hit rate 1.8% among 340,000 | Potency, µM (series often up to 46.1 µM), inactives show top-dose re-replication activation, hits mostly activators | SW480 DNA re-replication, Hoechst DNA content imaging, 48 h; note: % of control where 0% means no effect; nearly all actives have a fitted effect of over 55% in size
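Image-based read-out: total Hoechst fluorescence of nuclei (405 nm excitation, 500-530 nm emission), with hits raising the fraction of high-intensity nuclei. SW480 colon cells incubated 48 hr with compounds at 37 C.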
* marks the source's active call; other numbers are inactive results; ! = not confirmed by another sample; [ ] = remark or other dose. Calls come from the whole dose curve; as a rule, active = well fitted curve in the direction sought with a large enough effect; inconclusive = small, poorly fitted or top-dose-only effect, or another doubt; inactive = no such curve, though single readings can be large; an effect the other way counts as inactive or inconclusive. Potency is the fitted concentration of half-maximal effect.

How did CCCn1nc(C(=O)NCc2ccc3c(c2)OCO3)c2ccccc2c1=O do in these assays?
MCF10A rereplic: 8.1%; ELG1 repair inh: inconclusive; Gal4-VP16 FLuc: -6.8%; RORg inh: 21.6%; SW480 rereplic: 1.6%

What do the screens show for `CC(=O)OCC(=O)[C@@]12OC3(CCCC3)O[C@@H]1C[C@H]1[C@@H]3CCC4=CC(=O)C=C[C@]4(C)[C@@]3(F)[C@@H](O)C[C@@]12C`?
MCF10A rereplic: inconclusive; ELG1 repair inh: -1.2%; Gal4-VP16 FLuc: -8.0%; RORg inh: 8.91µM*; SW480 rereplic: 0.259µM*!

Results for COc1ccccc1NC(=O)C1CCN(C(=O)c2ccco2)CC1 ?
MCF10A rereplic: -8.8%; ELG1 repair inh: 3.8%; Gal4-VP16 FLuc: -4.3%; RORg inh: -4.7%; SW480 rereplic: -8.2%

How did O=S(=O)(Nc1cccc(-c2nc3cccnc3s2)c1)c1ccc2c(c1)CCCC2 do in these assays?
MCF10A rereplic: inconclusive; ELG1 repair inh: 1.3%; Gal4-VP16 FLuc: -20.1%; RORg inh: inconclusive; SW480 rereplic: -2.6%

How did O=C(NC1CCN(C(=S)NCCc2ccccc2)CC1)C1CC1 do in these assays?
MCF10A rereplic: 2.2%; ELG1 repair inh: -6.9%; Gal4-VP16 FLuc: inconclusive; RORg inh: 10µM*; SW480 rereplic: -102.1%

Results for O=C(NCCc1ccccc1)c1cccc(N2CCCC2=O)c1 ?
MCF10A rereplic: -0.1%; ELG1 repair inh: inconclusive; Gal4-VP16 FLuc: 10µM*; RORg inh: 11.2µM*; SW480 rereplic: -11.0%

What do the screens show for `O=C(O)c1ccccc1-c1ccccc1C(=O)NNc1ccccc1`?
MCF10A rereplic: 2.6%; ELG1 repair inh: -2.9%; Gal4-VP16 FLuc: -4.7%; RORg inh: 0.1%; SW480 rereplic: 18.4µM*

What do the screens show for `O=C1c2ccccc2[C@@H]2C[C@@H](O)[C@H](Nc3cccc4ccccc34)CCN12`?
MCF10A rereplic: inconclusive; ELG1 repair inh: inconclusive; SW480 rereplic: 18.4µM*

What do the screens show for `c1ccc2c(c1)Nc1ccncc1S2`?
MCF10A rereplic: 2.6%; ELG1 repair inh: 18.3µM*; Gal4-VP16 FLuc: -2.9%; RORg inh: -52.9%; SW480 rereplic: -4.7%

Results for COc1ccc(N=Nc2nc(-c3ccccc3)c(-c3ccccc3)[nH]2)cc1 ?
MCF10A rereplic: -4.7%; ELG1 repair inh: inconclusive; Gal4-VP16 FLuc: 2.82µM*; RORg inh: 2.24µM*; SW480 rereplic: -15.6%

What do the screens show for `CC12CCC(C/C1=N/O)C2(C)CBr` (stereo unspecified)?
MCF10A rereplic: -2.5%; ELG1 repair inh: 0.0%; Gal4-VP16 FLuc: 2.7%; RORg inh: -2.6%; SW480 rereplic: -2.7%

What do the screens show for `CN(C)c1ccc(/C=N/NC(=O)COc2ccccc2)cc1`?
MCF10A rereplic: 0.5%; ELG1 repair inh: inconclusive; Gal4-VP16 FLuc: -2.3%; RORg inh: -1.4%; SW480 rereplic: -0.3%

Results for CC(C)C(=O)Nc1nc2cc3c(cc2s1)OCCO3 ?
MCF10A rereplic: 15.5%; ELG1 repair inh: inconclusive; Gal4-VP16 FLuc: -23.9%; RORg inh: -43.1%; SW480 rereplic: 5.0%

What do the screens show for `COc1ccc(CCNc2c3ccccc3nc3ccccc23)cc1OC`?
MCF10A rereplic: 6.51µM*; ELG1 repair inh: inconclusive; Gal4-VP16 FLuc: inconclusive; RORg inh: -28.6%; SW480 rereplic: 0.92µM*

What do the screens show for `NC(=S)NNc1ccc(Cl)c(Cl)c1`?
MCF10A rereplic: inconclusive; ELG1 repair inh: -11.5%; Gal4-VP16 FLuc: 10µM*; RORg inh: 6.31µM*; SW480 rereplic: inconclusive

Results for O=C1N=C(N2CCOCC2)S/C1=C/c1cc2c(cc1[N+](=O)[O-])OCO2 ?
MCF10A rereplic: inconclusive; ELG1 repair inh: inconclusive; Gal4-VP16 FLuc: -19.9%; RORg inh: -4.2%; SW480 rereplic: -64.9%

How did O=C(CSc1ccc(F)cc1)Nc1ccc2c(c1)C(=O)NC2=O do in these assays?
MCF10A rereplic: 1.8%; ELG1 repair inh: 14.5%; Gal4-VP16 FLuc: -12.0%; RORg inh: 0.0%; SW480 rereplic: -8.7%

Results for CC1=C(C(=O)OCc2ccccc2)C(c2ccccc2Cl)NC(=O)N1CCCCCC(=O)O (stereo unspecified) ?
MCF10A rereplic: inconclusive; ELG1 repair inh: inconclusive; Gal4-VP16 FLuc: -10.0%; RORg inh: 1.78µM*; SW480 rereplic: 25.6%

What do the screens show for `COc1ccccc1N=CC1=C(O)CC(c2ccccc2)CC1=O` (stereo unspecified)?
MCF10A rereplic: inconclusive; ELG1 repair inh: -1.2%; Gal4-VP16 FLuc: -4.6%; RORg inh: inconclusive; SW480 rereplic: -4.2%

Results for COc1cc([N+](=O)[O-])cc(/C=N/NC(=O)CSc2ccccn2)c1O ?
MCF10A rereplic: inconclusive; ELG1 repair inh: inconclusive; Gal4-VP16 FLuc: 6.31µM*; RORg inh: 0.631µM*; SW480 rereplic: inconclusive

Results for O=C(Cc1ccccc1)Nc1ccccc1C(=O)Nc1ccccc1 ?
MCF10A rereplic: -83.4%; ELG1 repair inh: 0.2%; Gal4-VP16 FLuc: 1.5%; RORg inh: inconclusive; SW480 rereplic: inconclusive

How did Cc1ccn2cc(-c3ccc(NS(=O)(=O)c4ccccc4)cc3)nc2c1 do in these assays?
MCF10A rereplic: inconclusive; ELG1 repair inh: 6.4%; Gal4-VP16 FLuc: 20.7%; RORg inh: inconclusive; SW480 rereplic: -44.5%

Results for CC(C)COc1ccc(C(=O)CCN2CCCCC2)cc1 ?
MCF10A rereplic: 11.6µM*; ELG1 repair inh: 0.0%; Gal4-VP16 FLuc: 11.2µM*; RORg inh: 7.08µM*; SW480 rereplic: inconclusive

What do the screens show for `CN(C)c1nc2c(N)ncnc2n1C1OC(CO)C(O)C1O` (stereo unspecified)?
MCF10A rereplic: -0.1%; SW480 rereplic: -0.2%

Results for O=C(N/N=C/c1ccc[nH]1)c1cccc(Br)c1 ?
MCF10A rereplic: -0.6%; ELG1 repair inh: inconclusive; Gal4-VP16 FLuc: 5.62µM*; RORg inh: 2.82µM*; SW480 rereplic: -2.4%

How did NC(=O)COC(=O)c1cccc(S(=O)(=O)N2CCN(c3ccccc3)CC2)c1 do in these assays?
MCF10A rereplic: 10.7%; ELG1 repair inh: 17.0%; Gal4-VP16 FLuc: -0.9%; RORg inh: 42.0%; SW480 rereplic: -15.2%

Results for CN(C)/C=C/c1onc(-c2ccccc2Cl)c1C#N ?
MCF10A rereplic: 18.4µM*; ELG1 repair inh: inconclusive; Gal4-VP16 FLuc: -0.8%; RORg inh: inconclusive; SW480 rereplic: 1.5%

What do the screens show for `COc1ccc(C2=Nn3c(nnc3-c3ccccc3F)SC2)cc1OC1CCOC1` (stereo unspecified)?
MCF10A rereplic: inconclusive; ELG1 repair inh: -10.1%; SW480 rereplic: 10.3µM*

Results for CCCCNS(=O)(=O)c1ccc2nc(-c3cccs3)cc(C(=O)NCC(OC)OC)c2c1 ?
MCF10A rereplic: -19.6%; ELG1 repair inh: -29.3%; Gal4-VP16 FLuc: -6.0%; RORg inh: 3.8%; SW480 rereplic: 5.5%
